Screening results from PubChem BioAssay.
TEAD-YAP block: TEAD-YAP interaction inhibition, primary screen, TEAD-YAP interaction inhibitor project, luminescence, HEK-TIYL cells; TEAD-Gal4/YAP UAS-luciferase luminescence; inhibition, % at 9.12 µM; 640,000 compounds, 1.4% hits; AID 1259422, 2018; in the data active = inhibition above about 32%
MITF primary: MITF inhibitors, primary screen, biochemical, AlphaScreen, human; Microphthalmia-associated transcription factor (Homo sapiens), O75030; inhibition, % at 2.6 µM; 650,000 compounds, 0.91% hits; AlphaScreen MITF homodimerization, bead proximity signal; in the data active = inhibition above about 50%
GPR151 activ: activators of human GPR151, primary screen, cell-based, PathHunter beta-arrestin, luminescence; G-protein coupled receptor 151 (Homo sapiens), Q8TDV0; PathHunter beta-arrestin GPR151 cells; activation, % at 11.2 µM; 650,000 compounds, 1% hits; AID 1508602, 2020; in the data active = activation above about 4.9%
FBW7 activator: FBW7 E3 ligase activators, primary screen, biochemical, AlphaScreen, human | F-box/WD repeat-containing protein 7 (Homo sapiens), Q969H0 | AlphaScreen FBW7–phospho-cyclin E peptide binding, activator screen | normalized activity (activation), % at 26.1 µM | 650,000 compounds, 0.13% hits | AID 1259310, 2017; in the data active = normalized activity above about 1.9%;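 also: purified mutant Fbw7 with reduced substrate affinity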
Target sequence (Q969H0 whole entry, looked up): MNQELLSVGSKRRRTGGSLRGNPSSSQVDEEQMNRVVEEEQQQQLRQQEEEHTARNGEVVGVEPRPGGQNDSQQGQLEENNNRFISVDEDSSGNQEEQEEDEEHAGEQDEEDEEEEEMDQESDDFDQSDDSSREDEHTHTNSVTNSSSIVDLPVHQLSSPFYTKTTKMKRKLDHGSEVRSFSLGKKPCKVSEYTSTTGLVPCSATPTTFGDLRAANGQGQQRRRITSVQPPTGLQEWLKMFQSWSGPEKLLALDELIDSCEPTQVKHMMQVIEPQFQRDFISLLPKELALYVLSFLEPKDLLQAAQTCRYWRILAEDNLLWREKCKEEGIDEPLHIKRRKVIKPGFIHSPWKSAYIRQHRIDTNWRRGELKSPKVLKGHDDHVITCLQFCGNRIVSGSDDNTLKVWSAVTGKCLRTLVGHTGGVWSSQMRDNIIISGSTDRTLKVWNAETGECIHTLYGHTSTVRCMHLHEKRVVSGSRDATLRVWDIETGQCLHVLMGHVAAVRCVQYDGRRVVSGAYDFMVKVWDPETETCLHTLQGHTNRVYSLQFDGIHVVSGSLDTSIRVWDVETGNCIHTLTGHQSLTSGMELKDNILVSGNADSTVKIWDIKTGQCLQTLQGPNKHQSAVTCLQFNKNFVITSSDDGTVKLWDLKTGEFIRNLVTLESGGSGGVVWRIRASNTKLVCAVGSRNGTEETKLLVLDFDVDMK
Of the large screens only hits and unclear results are named; the others gave an inactive call. Shown are actives, neighbours in structure and some others; about 3.5% of the full set was active somewhere.

CCOc1ccc(-c2c[n+]3c(n2Cc2ccccc2)SCCC3)cc1	TEAD-YAP block 66.8
Cc1ccc2nc(-c3ccc(O)cc3)[nH]c2c1	TEAD-YAP block 43.6
O=C1CCCN1c1cccc([N+](=O)[O-])c1	none
Cc1ccc(-n2nc3c(c2NC(=O)c2ccc([N+](=O)[O-])cc2)CS(=O)(=O)C3)c(C)c1	none
COc1ccc(/C=C2\C=C(c3ccccc3)N(c3cccc4ccccc34)C2=O)cc1	TEAD-YAP block 57
CCc1cc2c(=O)c(-c3ccc4c(c3)OCCCO4)coc2cc1OC(=O)c1ccco1	TEAD-YAP block 44
COc1cccc(CN2CCCC(CO)C2)c1 (stereo not drawn)	none
CCOCCOC(=O)c1[nH]c2c(c1C)C(=O)CC(c1cc(OC)ccc1OC)C2 (stereo not drawn)	TEAD-YAP block 45
CCOC(=O)c1ccc(NC(=O)c2ccc(Cl)c(S(=O)(=O)N3CCOCC3)c2)cc1	TEAD-YAP block 73
COc1cc(C(=O)c2cc(Br)ccc2N)cc(OC)c1OC	TEAD-YAP block 51
CCC1(C)Cc2c(sc3nc(SCC(=O)O)[nH]c(=O)c23)CO1 (stereo not drawn)	none
O=C(O)C1CCCCC1C(=O)Nc1ccc(Oc2cccc3ccccc23)cc1 (stereo not drawn)	TEAD-YAP block 71.5
CCOC(=O)C(C)Oc1ccc2oc(C)c(C(=O)OCCOC)c2c1 (stereo not drawn)	none
COc1ccccc1N/C=C/C(=O)c1ccccc1	TEAD-YAP block 46
Cc1cc(C)n(-c2ccc(Nc3ccc(NC(=O)c4cccc(F)c4)cc3)nn2)n1	none
O=C(CO)N/N=C\c1c(F)cccc1Cl	none
Cc1ccc(C(=O)Nc2ccc(Cl)cc2)cc1S(=O)(=O)N1CCOCC1	none
FC(F)(F)c1cccc(CNc2nc(NCc3cccnc3)nc3c2ncn3-c2ccccc2)c1	TEAD-YAP block 48
COc1ccc(Nc2nc(N3CCCC3)c3ccccc3n2)cc1	TEAD-YAP block 37
Cn1c(=O)c2[nH]c(Nc3cccc(C(F)(F)F)c3)nc2n(C)c1=O	TEAD-YAP block 45
CC1Cc2ccccc2N1CC(=O)Nc1sc2c(c1C#N)CCC2 (stereo not drawn)	TEAD-YAP block 38
O=C1NC2(CCN(S(=O)(=O)c3cccs3)CC2)Oc2ccccc21	FBW7 activator 2.0
CN(Cc1ccc(OCC(O)CN2CCc3ccccc3C2)cc1)Cc1cccnc1 (stereo not drawn)	none
Cc1ccc2c(c1)N(CC(=O)Nc1ccc(F)cc1)C(=O)C(C)O2 (stereo not drawn)	none
COc1ccc2occ(C(=O)COc3ccc(Br)cc3C#N)c2c1	TEAD-YAP block 57
CCOC(=O)c1sc(NC(=O)C(C)Sc2nnc(CNC(=O)c3cccc(OC)c3)n2Cc2ccccc2)c(C(=O)OCC)c1C (stereo not drawn)	none
COc1ccc(NC(=O)N2CC=C(c3c[nH]c4ccccc34)CC2)cc1	TEAD-YAP block 51
COc1cccc(/C=N/NC(=O)C(=O)NCc2cccnc2)c1O	MITF primary 61
N#C/C(=C(/O)CSc1nnc(Nc2ccccc2F)s1)c1nc2ccccc2[nH]1	none
O=C(N[C@H]1C[C@H]2C(=O)N3CCC[C@@H]3C(=O)N2C1)Oc1ccccc1	none
COc1ccccc1-n1nc(C(=O)Nc2cc(OC)c(OC)c(OC)c2)c2ccccc2c1=O	TEAD-YAP block 32
CCOC(=O)c1[nH]c(C)c(C(=O)N2CCc3ccccc32)c1C	TEAD-YAP block 49
Cc1cnc(-n2nnc(C(=O)N3c4ccccc4CC3C)c2C)s1 (stereo not drawn)	none
CC(C)(C)c1ccc(-c2csc(NC(=O)c3cc([N+](=O)[O-])ccc3Cl)n2)cc1	TEAD-YAP block 43
CCc1ccc(C2=CC(c3cc(OC)c(OC)c(OC)c3)n3nnnc3N2)cc1 (stereo not drawn)	TEAD-YAP block 56
CCN(c1cccc(C)c1)S(=O)(=O)c1ccc2[nH]cc(C(=O)NCCC(C)C)c(=O)c2c1	none
O=C(OCC(=O)N1CCN(C(=O)c2ccco2)CC1)c1cc(O)c(O)c(O)c1	MITF primary 81
O=C(CCC1(Cc2ccco2)CCC(=O)N1)NCc1cnn(-c2ccccc2)n1 (stereo not drawn)	none
O=C(Nc1ccc(Cl)cc1)c1cc([N+](=O)[O-])ccc1O	TEAD-YAP block 72.0
COc1ccc(/C=C2/NC(=S)NC2=O)cc1O	TEAD-YAP block 39.6
Cc1cccc(C)c1N1C(=O)C2C3C=CC(C3)C2C1=O (stereo not drawn)	none
CSc1ccc(NC(=O)NCCN2CCN(c3cccc(Cl)c3)CC2)cc1	FBW7 activator 4.4
COc1cccc(C2=CC(c3cc(OC)c(OC)c(OC)c3)n3ncnc3N2)c1 (stereo not drawn)	TEAD-YAP block 68
CCCCC[C@H](O)/C=C/[C@H]1[C@H](O)CC(=O)[C@@H]1CCCCC(=O)O	none (no result: TEAD-YAP block, FBW7 activator)
COc1cccc(OC)c1C(=O)Nc1ccc(Cl)cc1F	none
CC(NC(=O)C1CCCN(c2nc3ccccc3n2C)C1)c1ccccc1 (stereo not drawn)	none
N[C@H](C(=O)O)[C@H](O)c1ccc(O)c(O)c1	MITF primary 54
CC[n+]1c(C)n(CCCS(=O)(=O)O)c2cc(C#N)ccc21	none
Clc1ccc2c(c1)CN(C1CCCCC1)CO2	none
COc1cccc(Nc2nnc(Cc3ccccc3Cl)c(=O)[nH]2)c1	TEAD-YAP block 46
COc1ccc(S(=O)(=O)N2CCCc3ccccc32)cc1C	TEAD-YAP block 37
CSC1=NSC2=NC(=O)/C(=C\c3ccc([N+](=O)[O-])o3)C(=N)N12	MITF primary 85
CCOc1cc([N+](=O)[O-])ccc1NC(=O)CC1Sc2ccccc2NC1=O (stereo not drawn)	TEAD-YAP block 57.8
Nc1ccc(C(=O)OCc2nc3cc4ccccc4cc3[nH]2)cc1	TEAD-YAP block 48.2
O=C1CCCN1CCn1cnc2c(Nc3ccccc3)nc(Nc3ccc(-n4ccnc4)cc3)nc21	none
Cc1nonc1CNC(=O)C1CC(Cc2cccc3ccccc23)=NO1 (stereo not drawn)	none
CC(=O)Nc1ccc(NC(=O)Cn2cnc3c(cnn3C(C)(C)C)c2=O)cc1	FBW7 activator 4.0
CCCNc1nc(-c2ccc(N3CCOCC3)nc2)nc2c1ncn2-c1ccccc1	none
Cc1cc(/C=C(/C#N)c2nc3ccccc3[nH]2)c(C)n1-c1cccnc1	TEAD-YAP block 59
CCOc1ccc(/C=C2/C(=O)ON=C2C)cc1Br	MITF primary 54.8
c1ccc(-c2csc(Nc3ccnc(Nc4ccc(N5CCOCC5)cc4)c3)n2)cc1	TEAD-YAP block 64.3
Cc1cc(C)c(CN2CCN(C3CCN(C(C)C)CC3)C(CCO)C2)cc1C (stereo not drawn)	none
COc1ccccc1-n1cnc(N)c1C(=O)c1ccccc1	TEAD-YAP block 53
Cc1ccc(S(=O)(=O)Nc2ccccc2C(=O)Nc2ccc(-c3nc4ccccc4o3)cc2)cc1	TEAD-YAP block 39
O=C(NCCCOc1cccc2cccnc12)c1c(F)cccc1F	none
NC(=O)c1ccc(-c2nc(Nc3ccc(Oc4ccccc4)cc3)c3ncn(-c4ccsc4)c3n2)cc1	none
Oc1ccc(Br)cc1CN1CCN(Cc2ccncc2)CC1	MITF primary 54.4
Cc1ccc([N+](=O)[O-])cc1S(=O)(=O)Nc1ccc(N)cc1	none
